Experimental data from PubChem BioAssay AID624405 (Broad Institute, 2012).
Among all 1,900 compounds or so, about 250 (13%) were called active. About 4% were inconclusive and are not listed.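 Rule for the calls: active = fitted curve reaches 40% rescue activity at or below the top valid dose, in every test run; inconclusive = test runs disagree, some active and some inactive; inactive = every run misses the threshold or moves the wrong way.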 The list is a sample of the results. Entries with a potency or affinity are not part of this list.

test: rescue of simvastatin-induced ATP loss – cell-based, C2C12 myotubes, ATP luminescence, cherry pick, dose response (AID 624405); conditions: 48 h, scaled: DMSO wells 0, geranylgeraniol wells 100; series mostly up to 19.5 µM; rescue activity (ATP increase): at the top concentration;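 note: myotubes are challenged with simvastatin at 10 µM to lower ATP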

| Compound | rescue activity (ATP increase) |
| --- | --- |
| CC(C)NC(=O)Nc1cccc2c1O[C@H](CN(C)Cc1ccc(-c3ccccc3)cc1)[C@@H](C)CN([C@@H](C)CO)C2=O | 15.1% (inactive) |
| Cc1ccc(S(=O)(=O)NCCN=C(CN2CCCC2)NS(=O)(=O)c2ccc(C)cc2)cc1 | 10.6% (inactive) |
| CC(=O)OC1CC(n2ccc(NC(=O)c3ccccc3)nc2=O)OC1CO (stereo not given) | 11.3% (inactive) |
| COc1ccc2oc(=O)cc(CN3CCN(Cc4ccc(OC)c(OC)c4OC)CC3)c2c1 | -43.4% (inactive) |
| C[C@@H]1CN([C@@H](C)CO)C(=O)Cc2cc(N(C)C)ccc2O[C@H]1CN(C)Cc1ccc2c(c1)OCO2 | 16.1% (inactive) |
| O=c1c2ccccc2ncn1Cc1nc2ccccc2s1 | -11.5% (inactive) |
| COc1ccc(Cc2nc(C(=O)Nc3ccc(OC)cc3)cs2)cc1 | 4.07% (inactive) |
| C[C@@H]1CCCCO[C@@H](CN(C)C(=O)Nc2cccc3ccccc23)[C@@H](C)CN([C@@H](C)CO)C(=O)c2cc(NS(=O)(=O)c3ccc(Cl)cc3)ccc2O1 | 3.78% [at 21 µM] (inactive) |
| COc1cccc(C#Cc2ccc3c(c2)O[C@H](CN(C)C(=O)c2ccccn2)[C@H](C)CN([C@H](C)CO)S3(=O)=O)c1 | -0.261% (inactive) |
| Cc1ccc(S(=O)(=O)N(C)c2ccc(C(=O)O)cc2)cc1 | -15.7% (inactive) |
| CCC1(C)Cc2c(sc3nc(NN)n(C)c(=O)c23)CO1 (stereo not given) | 30.3% [at 10 µM] (inactive) |
| C[C@H]1CN([C@@H](C)CO)C(=O)c2cc(C3=CCCCC3)cnc2O[C@H]1CN(C)Cc1ccccc1F | 16.7% (inactive) |
| C[C@@H]1CN([C@@H](C)CO)C(=O)c2cc(C#CC3CCCCC3)cnc2O[C@H]1CN(C)S(=O)(=O)c1ccc(F)cc1 | 14.9% (inactive) |
| C[C@H]1CN([C@@H](C)CO)C(=O)Cc2cc(NC(=O)CCCCCC(=O)Nc3ccccc3N)ccc2O[C@@H]1CN(C)Cc1ccc(Oc2ccccc2)cc1 | 37.8% [at 21 µM] (inactive) |
| C[C@@H]1CN([C@H](C)CO)C(=O)Cc2cc(NC(=O)CCCCCC(=O)Nc3ccccc3N)ccc2O[C@H]1CN(C)Cc1ccc(Oc2ccccc2)cc1 | 35.7% (inactive) |
| O=C(c1ccco1)N(Cc1ccco1)c1ccc(O)cc1 | 21.1% (inactive) |
| C[C@H]1CCCCO[C@H](CN(C)S(=O)(=O)c2ccc(Cl)cc2)[C@@H](C)CN([C@@H](C)CO)C(=O)c2cc(NS(C)(=O)=O)ccc2O1 | 9.53% (inactive) |
| COCCNC(=O)CSc1nc2ccccc2c2nc(C)nn12 | -16.7% (inactive) |
| C[C@H](CO)N1C[C@H](C)[C@@H](CN(C)Cc2ccc(-c3ccccc3)cc2)Oc2ccc(NC(=O)Cn3cnnn3)cc2CC1=O | 20.2% (inactive) |
| C[C@@H]1CN([C@@H](C)CO)C(=O)c2cc(C#Cc3ccc(F)cc3)cnc2O[C@H]1CN(C)C(=O)c1ccccc1F | 26.9% (inactive) |
| COc1ccc(S(=O)(=O)Nc2ccc3c(c2)C(=O)N([C@H](C)CO)C[C@H](C)[C@H](CN(C)Cc2ccc(Cl)c(Cl)c2)OCCCC[C@@H](C)O3)cc1 | 33.4% (inactive) |
| CN1C(=O)c2cc(NC(=O)c3cscn3)ccc2OC[C@H]2O[C@H](CC(=O)NCc3ccc(Cl)c(Cl)c3)CC[C@H]21 | 22.7% (inactive) |
| COc1ccc(S(=O)(=O)Nc2ccc3c(c2)CC(=O)N([C@H](C)CO)C[C@@H](C)[C@H](CN(C)Cc2ccc(Cl)c(Cl)c2)O3)cc1 | 38.2% [at 21 µM] (inactive) |
| CC(C)(Oc1ccc(Cl)cc1)C(=O)NCc1ccco1 | -10.1% (inactive) |
| CN1CCN(c2ccc(NC(=S)NC(=O)c3cccc4c(Br)cccc34)cc2)CC1 | 12.4% (inactive) |
| C[C@@H]1CCCCO[C@@H](CN(C)C(=O)Nc2ccc(C(F)(F)F)cc2)[C@H](C)CN([C@@H](C)CO)C(=O)c2cc(NC(=O)c3ccccc3)ccc2O1 | 4.74% (inactive) |
| Cc1ccc(S(=O)(=O)N(C)C[C@H]2Oc3ccc(NC(=O)Cc4ccccc4)cc3CC(=O)N([C@@H](C)CO)C[C@@H]2C)cc1 | 10.6% (inactive) |

| Compound | rescue activity (ATP increase) |
| --- | --- |
| C[C@@H]1CCCCO[C@H](CN(C)S(=O)(=O)c2ccc(Cl)cc2)[C@@H](C)CN([C@@H](C)CO)C(=O)c2cc(NS(C)(=O)=O)ccc2O1 | 17.1% (inactive) |
| COc1ccc(C(=O)c2ccc(OC)cc2O)c(O)c1 | -31.7% (inactive) |
| C[C@H]1CN([C@@H](C)CO)C(=O)Cc2cc(NC(=O)CCCCCC(=O)Nc3ccccc3N)ccc2O[C@@H]1CN(C)Cc1ccc(C(F)(F)F)cc1 | 26.4% [at 16 µM] (inactive) |
| C[C@H](CO)N1C[C@H](C)[C@H](CN(C)Cc2ccc(C(F)(F)F)cc2)Oc2ccc(NC(=O)CCCCCC(=O)Nc3ccccc3N)cc2CC1=O | 4.41% (inactive) |
| Cc1onc(-c2ccccc2)c1C(=O)OCC(=O)Nc1ccc2c(c1)OCO2 | 11.4% (inactive) |
| Cc1ccc(NC(=O)C(=S)NCc2ccco2)cc1 | -12.1% (inactive) |
| FC(F)(F)c1cccc(-c2nnc(-c3ccccc3)c(N3CCOCC3)n2)c1 | -100% (inactive) |
| Cc1ccc(Nc2cc(=O)[nH]c(=O)[nH]2)c(C)c1 | 3.31% (inactive) |
| COCC(=O)N1C[C@H]2[C@@H](c3ccccc31)[C@@H](CO)N2Cc1ccc(OC)cc1 | -32.2% (inactive) |
| CCCNC(=O)N(C)C[C@@H]1Oc2cc(-c3ccccc3)ccc2S(=O)(=O)N([C@@H](C)CO)C[C@@H]1C | -7.2% (inactive) |
| CC(C)NC(=O)Nc1ccc2c(c1)C(=O)N([C@@H](C)CO)C[C@H](C)[C@H](CN(C)Cc1ccccc1)O2 | 7.77% (inactive) |
| COc1ccc(NC(=O)CSc2nnc(-c3ccccc3Cl)n2Cc2ccco2)c(OC)c1 | 13.5% (inactive) |
| COc1ccc2cc(C(=O)O)n(CC(=O)c3ccccc3)c2c1 | 25.9% (inactive) |
| CCC(CC)C(=O)c1c[nH]c(C(=O)NCC2CCCO2)c1 (stereo not given) | 8.18% (inactive) |
| CN1C[C@H]2[C@@H](c3ccccc31)[C@H](CO)N2Cc1ccccc1 | 1.69% (inactive) |
| O=C(c1ccc(F)cc1)N1CCC(N2CCCCCC2)CC1 | -15.7% (inactive) |
| CCc1cccc(NS(=O)(=O)c2ccc(-n3cccn3)cc2)c1 | 37.6% (inactive) |
| Cc1ccc(C)c(NS(=O)(=O)c2ccc(-n3cccn3)cc2)c1 | 31.4% (inactive) |
| CC(C)c1ccc(NS(=O)(=O)c2ccc(-n3cccn3)cc2)cc1 | 7.18% (inactive) |
| Cc1ccc(NS(=O)(=O)c2ccc(-n3cccn3)cc2)cc1Cl | 17.5% (inactive) |
| COc1ccc(C#Cc2cnc3c(c2)C(=O)N([C@H](C)CO)C[C@H](C)[C@@H](CN(C)C(=O)Nc2cccc(OC)c2)O3)cc1 | 32.5% (inactive) |
| COc1cc(C(=O)OCCN2CCOCC2)ccc1O | 0.799% (inactive) |
| C[C@@H]1CN([C@@H](C)CO)C(=O)c2cccc(NC(=O)C3CCCCC3)c2O[C@@H]1CN(C)S(=O)(=O)c1ccc(Cl)cc1 | 6.54% (inactive) |
| C[C@H](CO)N1C[C@H](C)[C@H](CN(C)S(C)(=O)=O)OCCCC[C@H](C)Oc2ccc(NS(=O)(=O)c3ccc(F)cc3)cc2C1=O | 20% (inactive) |
| COc1ccc(-c2cnc3c(c2)C(=O)N([C@H](C)CO)C[C@H](C)[C@H](CN(C)S(=O)(=O)c2ccc(F)cc2)O3)cc1 | 22.4% (inactive) |
| Cc1[nH]nc2c1C(c1ccsc1)C(C#N)=C(N)O2 (stereo not given) | 15.8% (inactive) |
| OC[C@H]1[C@H]2c3ccccc3NC[C@H]2N1Cc1ccccc1Cl | -8.25% (inactive) |

| Compound | rescue activity (ATP increase) |
| --- | --- |
| CCC(CC)C(=O)Nc1cccc(/C(C)=N/NC(=O)c2ccccc2Cl)c1 | -38.2% (inactive) |
| COc1cc(OC)cc(C(=O)Nc2ccccc2C(=O)N2CCCC2)c1 | 4.03% (inactive) |
| O=C(NCc1ccncc1)Nc1ccccc1Cl | 3.84% (inactive) |
| C[C@@H]1CN([C@@H](C)CO)C(=O)Cc2cc(NS(=O)(=O)c3ccc(Cl)cc3)ccc2O[C@@H]1CN(C)Cc1ccc(C(F)(F)F)cc1 | 7.12% (inactive) |
| C[C@@H]1CN([C@@H](C)CO)C(=O)c2cccc(NS(=O)(=O)c3ccccc3)c2O[C@@H]1CN(C)S(=O)(=O)c1cccs1 | 25.9% (inactive) |
| O=C(Cn1cnc2c(nnn2Cc2ccc(F)cc2)c1=O)NC1CCCC1 | -82.2% [at 10 µM] (inactive) |
| O=C1c2ccccc2NC(c2cccc(F)c2)N1Cc1ccco1 (stereo not given) | 16.9% (inactive) |
| C[C@H](CO)N1C[C@H](C)[C@@H](CN(C)S(=O)(=O)c2cccs2)OCCCC[C@H](C)Oc2ccc(NC(=O)Nc3ccc(F)cc3)cc2C1=O | -8.95% (inactive) |
| CCc1ccc(C(O)(CC(C)C)C(CN2CCOCC2)c2ccccc2)cc1 (stereo not given) | 30.6% (inactive) |
| N#CC(c1ccc(Cl)cc1)c1ccc(Cl)nn1 (stereo not given) | 23.7% (inactive) |
| Cc1cc(C)n(CC(=O)N2c3ccccc3Sc3ccccc32)n1 | -1.56% (inactive) |
| O=C(COC(=O)Cc1ccccc1F)NCc1ccc(Cl)cc1 | -19.9% (inactive) |
| CCOC(=O)C(C)C1(O)c2ccccc2-c2ncccc21 (stereo not given) | -4.05% (inactive) |
| CN1C[C@H]2[C@@H](c3ccccc31)[C@@H](CO)N2Cc1ccccc1 | 5.51% (inactive) |
| CCOc1ccc(N(CC(=O)NCc2ccco2)S(=O)(=O)c2ccc(OC)c(OC)c2)cc1 | 11.6% (inactive) |
| CC(=O)N1c2ccc(S(=O)(=O)NCCC(=O)NCCc3ccc(C)cc3)cc2CC1C (stereo not given) | -9.48% (inactive) |
| Nc1nnc(-c2ccccc2)c(-c2ccccc2)n1 | 15.7% (inactive) |
| O=S(=O)(NC1=NCCC1)c1ccc(F)cc1 | 27.9% (inactive) |
| C[C@@H]1CCCCO[C@@H](CN(C)S(=O)(=O)c2cccs2)[C@@H](C)CN([C@@H](C)CO)C(=O)c2cc(NC(=O)Nc3ccc(F)cc3)ccc2O1 | 2.39% (inactive) |
| C[C@@H]1CCCCO[C@H](CN(C)C(=O)NC2CCCCC2)[C@H](C)CN([C@@H](C)CO)C(=O)c2cc(NS(=O)(=O)c3cccs3)ccc2O1 | 21.2% (inactive) |
| Cc1cc(S(=O)(=O)Nc2nc(CN3CCOCC3)nc3sc4c(c23)CCCC4)ccc1F | -8.27% (inactive) |
| C[C@H]1CN([C@@H](C)CO)C(=O)Cc2cc(NC(=O)Cc3ccccc3)ccc2O[C@@H]1CN(C)Cc1ccc(Cl)c(Cl)c1 | 22.2% (inactive) |
| C[C@H]1CN([C@@H](C)CO)C(=O)Cc2cc(NC(=O)CCCCCC(=O)Nc3ccccc3N)ccc2O[C@@H]1CN(C)Cc1ccc(Cl)c(Cl)c1 | 37.1% [at 18 µM] (inactive) |
| CC1CCCCN1S(=O)(=O)c1ccc(C(=O)Nc2sccc2C(N)=O)cc1 (stereo not given) | 39% (inactive) |
| O=C(CNC(=O)c1ccc(Br)cc1)N/N=C/c1cccnc1 | 11.2% (inactive) |
| C[C@@H]1CCCCO[C@@H](CN(C)CC2CCCCC2)[C@@H](C)CN([C@H](C)CO)C(=O)c2cc(NC(=O)Nc3ccc4c(c3)OCO4)ccc2O1 | -13.1% [at 21 µM] (inactive) |
